# Where a name gives a salt, the structure may show the parent alone.
# Tested on: Saccharomyces cerevisiae BY4741 SeMeCo community
# Experiment: z-score of subpopulation abundance vs DMSO median, subpopulation auxotrophic for HM; higher = larger share of this subpopulation than in DMSO controls
# Conditions: 10 µM; 24 h; SM minimal medium; subpopulation (auxotrophy): HM
# Experimental: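 Fluorescent four-plasmid SeMeCo (self-establishing metabolically cooperating S. cerevisiae BY4741 community; plasmids pH-mRuby2, pL-mWasabi, pU-eCFP, pM-TagRFP657) was grown 24 h in minimal SM medium with each Selleck FDA-approved drug at 10 µM in 384-well plates. Cells were fixed and imaged by high-content confocal microscopy. For each auxotrophic subpopulation (and the prototroph), a z-score gives the deviation from the DMSO vehicle-control population median.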
row,Compound,z-score of subpopulation abundance
1,COc1ccc2c3c([nH]c2c1)C(C)=NCC3 [Harmaline],3.18
2,CCN(CC)CCOC(=O)C(O)(c1ccccc1)c1ccccc1 [Benactyzine hydrochloride],-0.6
3,CC[C@@]1(O)C(=O)OCc2c1cc1n(c2=O)Cc2cc3ccccc3nc2-1 [Camptothecin],0.23
4,C[N+]1(C)[C@@H]2C[C@@H](OC(=O)[C@H](CO)c3ccccc3)C[C@H]1[C@@H]1O[C@@H]12 [Methscopolamine],0.16
5,CN(C)[C@@H]1C(=O)C(C(N)=O)=C(O)[C@@]2(O)C(=O)C3=C(O)c4c(O)ccc(Cl)c4[C@@](C)(O)[C@H]3C[C@@H]12 [Chlortetracycline HCl],-0.67
6,CC[N+](C)(CC)CCOC(=O)C(O)(c1ccccc1)c1ccccc1 [Methylbenactyzine Bromide],0.02
7,C=CC[C@]1(O)CC[C@H]2[C@@H]3CCC4=CC(=O)CCC4=C3C=C[C@@]21C [Altrenogest],-0.25
8,C[C@@H]1CC[C@H]2[C@@H](C)C(=O)O[C@@H]3O[C@@]4(C)CC[C@@H]1[C@]32OO4 [Artemisinin],-2.41
9,CCOC(=O)Nc1ccc(NCc2ccc(F)cc2)cc1N [Retigabine],0.58
10,CN(C)[C@@H]1C(=O)C(C(N)=O)=C(O)[C@@]2(O)C(=O)C3=C(O)c4c(O)cccc4[C@@](C)(O)[C@H]3[C@H](O)[C@@H]12 [Oxytetracycline (Terramycin)],0.64
11,CCN(C)C(=O)Oc1cccc([C@H](C)N(C)C)c1 [Rivastigmine Tartrate],-1.12
12,CC(C)=CCOc1c2occc2cc2ccc(=O)oc12 [Imperatorin],1.29
13,CN1[C@@H]2C[C@@H](OC(=O)[C@H](CO)c3ccccc3)C[C@H]1[C@@H]1O[C@@H]12 [Scopolamine HBr],-0.93
14,CC(C)(O)C(Cl)(Cl)Cl [Chlorobutanol],-0.53
15,O=C(O[C@H]1C[N+]2(CCCOc3ccccc3)CCC1CC2)C(O)(c1cccs1)c1cccs1 [Aclidinium Bromide],-0.01
16,O=c1[nH]c2ccccc2n1CCCN1CCC(n2c(=O)[nH]c3cc(Cl)ccc32)CC1 [Domperidone],0.27
17,"NCC(O)c1ccc(O)cc1 (racemic) [(+,-)-Octopamine HCl]",-0.78
18,CN[C@@H]1[C@@H](O)[C@@H](O[C@@H]2[C@@H](O)[C@H](O[C@H]3O[C@H]([C@@H](C)O)[C@@H](O)[C@H](O)[C@H]3N)[C@@H](N)C[C@H]2N)OC[C@]1(C)O [Geneticin (G418 Sulfate)],-0.26
19,COc1ccc2[nH]cc(CCN)c2c1 [5-Methoxytryptamine],-0.25
20,CCCN1C[C@H](CSC)C[C@@H]2c3cccc4[nH]cc(c34)C[C@H]21 [Pergolide Mesylate],-0.36

row,Compound,z-score of subpopulation abundance
1,Cn1cc(C2=C(c3cn(C4CCN(Cc5ccccn5)CC4)c4ccccc34)C(=O)NC2=O)c2ccccc21,-1.56
2,CCCCCCCCCCCCCCCC[n+]1ccccc1 [Cetylpyridinium Chloride],12.4
3,Cc1cc(O)ccc1Cl [Chlorocresol],-0.29
4,CCOC(=O)Nc1ccc(NCc2ccc(F)cc2)cc1N [Retigabine 2HCl],0.88
5,CN(C)C(=O)Oc1cccc([N+](C)(C)C)c1 [Neostigmine Bromide],-0.54
6,Nc1nc(N)nc(NC2CC2)n1 [Cyromazine],0.9
7,CN(C)[C@@H]1C(=O)C(C(N)=O)=C(O)[C@@]2(O)C(=O)C3=C(O)c4c(O)cccc4[C@@](C)(O)[C@H]3[C@H](O)[C@@H]12 [Oxytetracycline Dihydrate],-0.75
8,O=C(O[C@H]1C[C@H]2CC[C@@H](C1)[N+]21CCCC1)C(O)(c1ccccc1)c1ccccc1 [Trospium chloride],0.4
9,CC[C@H]1CN2CC[C@]3(C(=O)Nc4ccccc43)[C@@H]2C[C@@H]1/C(=C\OC)C(=O)OC [Rhynchophylline],-0.29
10,COc1ccc(C(CN(C)C)C2(O)CCCCC2)cc1 (stereo not given) [Venlafaxine HCl],-0.61
11,CC1(C)SC2C(N)C(=O)N2C1C(=O)O (stereo not given) [6-Aminopenicillanic acid],0.18
12,Oc1cccc2cccnc12 [8-Hydroxyquinoline],2.14
13,CCC1=C[C@H]2CN3CCc4c([nH]c5ccccc45)[C@](C(=O)OC)(C2)[C@H]13 [Catharanthine],-0.61
14,N[C@@H]1C[C@H]1c1ccccc1 [Tranylcypromine (2-PCPA) HCl],-0.71
15,C[N+]12CCC(CC1)C(OC(=O)C(O)(c1ccccc1)c1ccccc1)C2 (stereo not given) [Clidinium Bromide],-0.38
16,N#Cc1nn(-c2c(Cl)cc(C(F)(F)F)cc2Cl)c(N)c1[S+]([O-])C(F)(F)F (stereo not given) [Fipronil],-0.23
17,C[CH2][Hg][S]c1ccccc1C(=O)[O-].[Na+] [Thimerosal],22.6
18,COc1ccc2c(c1)[C@]13CCCC[C@@H]1[C@H](C2)N(C)CC3 [Dextromethorphan hydrobromide hydrate],0.71
19,C=CN1CCCC1=O.II [Povidone iodine],1.1
20,COc1ccc(C=O)cc1 [p-Anisaldehyde],-0.95
